Results taken from PubChem BioAssay AID624330 (Southern Research Specialized Biocontainment Screening …, 2012).
In all, about 340,000 compounds went through this assay and about 2,100 (0.62%) were called active.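 The calls were made as follows: active = first-screen hits whose inhibition reached a set limit at any dose in the follow-up dose series; inconclusive = inhibition above the set first-screen limit but never retested; inactive = the rest.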 These entries were drawn from the full list. Entries with a potency or affinity are not part of this list.

Biological target: Rac GTPase-activating protein 1 (Homo sapiens) (UniProt Q9H0H5)
Assay: MgcRacGAP GTPase-activating activity inhibitors, confirmation, biochemical, ADP Hunter fluorescence, primary and confirmatory (AID 624330);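 also: fluorescence reports GDP produced by GAP-driven GTP hydrolysis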
Settings: MgcRacGAP-stimulated Rac1 GTP hydrolysis, at 30 µM, active compounds read high, GST-tagged Rac1 F28L mutant substrate

Rac GTPase-activating protein 1 (Homo sapiens), sequence (Q9H0H5 whole entry, looked up): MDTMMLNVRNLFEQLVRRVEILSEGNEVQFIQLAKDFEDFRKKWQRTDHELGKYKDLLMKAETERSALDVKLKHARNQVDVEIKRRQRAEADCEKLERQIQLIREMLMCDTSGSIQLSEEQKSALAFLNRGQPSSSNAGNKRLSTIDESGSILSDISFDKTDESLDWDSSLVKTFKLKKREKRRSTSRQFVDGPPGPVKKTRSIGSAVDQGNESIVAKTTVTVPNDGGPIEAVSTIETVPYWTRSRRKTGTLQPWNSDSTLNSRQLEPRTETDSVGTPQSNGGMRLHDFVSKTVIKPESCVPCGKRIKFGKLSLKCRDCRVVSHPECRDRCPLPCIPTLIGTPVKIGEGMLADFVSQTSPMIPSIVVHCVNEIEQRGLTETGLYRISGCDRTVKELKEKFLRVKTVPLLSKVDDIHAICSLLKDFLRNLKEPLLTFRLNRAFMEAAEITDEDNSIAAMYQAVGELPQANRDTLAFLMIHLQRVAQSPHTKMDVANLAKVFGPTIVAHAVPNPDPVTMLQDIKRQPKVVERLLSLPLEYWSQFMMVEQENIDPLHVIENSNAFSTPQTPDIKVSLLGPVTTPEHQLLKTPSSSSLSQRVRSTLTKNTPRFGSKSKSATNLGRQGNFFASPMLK

inhibition, inactive:
CS(=O)(=O)N(CC(=O)N1CCCC1)c1cc(Cl)ccc1Cl 8.42%, Cc1ccc(S(=O)(=O)NCC(c2ccco2)N2CCc3ccccc3C2)cc1 (configuration not stated) 2.71%, Cc1c(N(C)S(=O)(=O)c2ccc(Cl)c(C(=O)NCC3CCCO3)c2)c(=O)n(-c2ccccc2)n1C (configuration not stated) 1.31%, O=C(Nc1nnc(C2CC2)s1)C1CCCCC1 3.57%, CCOc1ccc(CCNC(=O)COC(=O)c2ccc(OC(C)C)cc2)cc1OCC -0.74%, CCOc1ccccc1CN1CCC(N2CCC(C(=O)NC3CC3)CC2)CC1 9.11%, CCOc1ccccc1CN1CCC(O)CC1 15.6%, CCOc1ccc(C(=O)NCCC(=O)NCCCC(=O)O)cc1 -5.31%, O=C(CCS(=O)(=O)c1ccc(Cl)cc1)Nc1nnc(-c2ccco2)o1 3.12%, COc1cccc(CNCc2ccccc2OC)c1 22.3%, COc1ccc(NC(=O)NCCc2cccc(Cl)c2)cc1OC 11.4%, COc1ccccc1CNC(=O)CCSCc1cccc(Cl)c1 -0.5%, COc1ccc(CCNC(=O)Cc2cccc(C(F)(F)F)c2)cc1OC 8.81%, COc1ccc(CNCCc2ccc([N+](=O)[O-])cc2)c(OC)c1OC 25.1%, COc1cccc(CNCCO)c1OCc1ccc(Cl)cc1 9.58%, COc1ccccc1CNCc1cc(Br)ccc1OC 23.1%, COc1ccc(CNCc2ccc(C(F)(F)F)cc2)cc1OC 2.76%, O=C(NCc1ccco1)C1CCCN(c2nnc(-n3cccc3)s2)C1 (configuration not stated) 14.7%, C=CCn1c(SCC(=O)NC2(C)CCS(=O)(=O)C2)nc2ccccc21 (configuration not stated) 1.26%, Cn1c(N)c(C(=O)CSc2nc3ccccc3n2-c2ccccc2)c(=O)n(C)c1=O 4.85%, CCOC(=O)CNC(=O)C1c2ccccc2Oc2ccccc21 3.51%, Cc1csc(NC(=O)c2ccncc2)n1 7.69%, Cc1cc(=O)[nH]c(SCC(=O)Nc2ccccc2[N+](=O)[O-])n1 6.16%, CC(=O)N(C)c1ccc(N=Nc2ccc3ncccc3c2)cc1 -1.54%, COc1ccc(/C=N/NC(=O)c2sc3nc(C)cc(C)c3c2N)cc1 9.68%, O=C(O)C1Nc2c(C(F)(F)F)ccc(Cl)c2C2C=CCC12 (configuration not stated) -3.26%, CC(C)C1Nc2c(O)cc(Cl)c([N+](=O)[O-])c2C2C=CCC21 (configuration not stated) 11.3%, CCCCn1nc(C(=O)N(CC(C)C)c2c(N)n(CCCC)c(=O)[nH]c2=O)c2ccccc2c1=O 9.52%, COc1ccccc1-c1nnc(SCC(=O)NC2CCS(=O)(=O)C2)n1N (configuration not stated) 8.87%, Cc1cnc(C(=O)Oc2c(C)ccc(C)c2C)cn1 -0.23%, Cc1cnc(C(=O)OCC(=O)c2ccc(-c3ccccc3)cc2)cn1 -1.23%, Cc1ccc(S(=O)(=O)N2CCC(C(=O)NCCc3ccccc3)CC2)cc1 2.72%, CSCCC(NC(=O)c1ccccc1Cl)C(=O)NNC(=O)c1ccncc1 (configuration not stated) 7.49%, c1ccc(Cn2cc(-c3ccccc3)cn2)cc1 6.79%, COc1ccc(C(C#N)=C2C=CC(=NO)C(C)=C2Cl)cc1 21.7%, COc1ccc(C(C#N)=C2C=C(Cl)C(=NO)C=C2Cl)cc1 -1.89%, CC(C)c1ccc(NC(=O)CN2CCN(c3ccccn3)CC2)cc1 7.53%, O=C(CN1CCN(c2ccccn2)CC1)Nc1ccccc1 -4.1%, COC(=O)c1ccc(NC(=O)CN2CCN(c3ccccn3)CC2)cc1 2.35%, CC(=O)Nc1ccc(NC(=O)CN2CCN(c3ccccn3)CC2)cc1 6.59%, CN1CCN(C(=O)c2cnn3c(C(F)(F)F)cc(-c4ccc5c(c4)OCO5)nc23)CC1 9.9%, O=c1[nH]c2c(s1)C(c1ccc(O)cc1)C1C3CCC(C3)C1S2 (configuration not stated) 11.5%, C[C@H](NC(=O)[C@H](Cc1ccccc1)n1c(=O)[nH]c2ccccc2c1=O)C(=O)N1CCC[C@H]1C(=O)O -3.53%, O=C1C=C(NCCc2cc(Br)c(O)c(Br)c2)C(=O)c2ncccc21 9.18%, COc1ccc(CCN2C(=O)c3cccnc3C2=O)cc1OC 12.5%, CCOC(=O)C1CCN(C(=O)C2CCN(C(=O)c3ccc([N+](=O)[O-])cc3)CC2)CC1 12%, CCOC(=O)c1ccc(-n2c(=S)sc3c(=O)[nH]c(C)nc32)cc1 16.1%, C=CCNC(=O)C(=O)N/N=C/c1cccc(Br)c1 5.98%, O=c1ccc2c(-c3ccccc3S(=O)(=O)O)c3ccc(O)c(O)c3oc-2c1O 42.2%, O=C(O)c1ccccc1-c1c2cc(I)c(=O)c(I)c-2oc2c(I)c(O)c(I)cc12 28.3%, O=C(NCc1ccccc1)c1onc(CS(=O)(=O)c2ccccn2)c1C(=O)NCc1ccccc1 -5.99%, NC(=O)C(c1ccc(Cl)cc1)c1ccc(Sc2ccc(Cl)cc2)nn1 (configuration not stated) 11.6%, Nc1cccc(C(=O)Nc2cccc3ncccc23)c1 -7.17%, CCN(CC)CCC(=O)N1c2ccccc2Sc2ccc(Cl)cc21 2.76%, O=C(CCC(=O)N1CCOCC1)Nc1ccc(Cl)c(Cl)c1 5.89%, C=CC(=O)N1C/C(=C/c2ccc(Cl)cc2)C(=O)/C(=C\c2ccc(Cl)cc2)C1 13.6%, O=C1/C(=C/c2ccccc2)CN(C(=O)CCN2CCOCC2)C/C1=C\c1ccccc1 27.7%, O=C(/C=C/c1ccc(Cl)c(Cl)c1)N1CCOCC1 -0.69%, C=CC(=O)N1C/C(=C/c2ccc(F)cc2)C(=O)/C(=C\c2ccc(F)cc2)C1 13.1%, C=CC(=O)N1C/C(=C/c2ccccc2)C(=O)/C(=C\c2ccccc2)C1 26.6%, CCOC(=O)N1C/C(=C\c2ccccc2)C(=O)/C(=C/c2ccccc2)C1 12.1%, O=C(Nc1ccc(N2CCOCC2)cc1)c1ccc(Cl)c(S(=O)(=O)N2CCCCC2)c1 0.26%, CC1CC(=O)C2=C(C1)Nc1nc3ccccc3n1C2c1cccnc1 (configuration not stated) 6.35%, O=C(COc1cccc2cccnc12)Nc1cccc(S(=O)(=O)N2CCCC2)c1 7.88%, CCCCCCc1ccc(N2C[C@H](Cc3ccccc3)[C@@H](CC(=O)Nc3ccccc3)C2=O)cc1 3.37%, COc1cc(OC)c(N(C)C(=O)c2cn(C)c(=O)c3cc(OC)c(OC)cc23)cc1Cl 9.25%, COC(=O)c1ccc(CNC(=O)C2CCC(=O)N(CCN3CCOCC3)C2)cc1 (configuration not stated) 6.54%, CCOC(=O)N1CCC(Nc2c([N+](=O)[O-])cc(C(=O)O)cc2[N+](=O)[O-])CC1 9.55%, Cc1ccc(NC(=O)COC(=O)COc2cccc3c2OC(C)(C)C3)cc1S(=O)(=O)N1CCOCC1 5.48%, CC1=C(C(=O)N(C)C)CC(CC(=O)NCCN2CCOCC2)C(=O)N1CCC1=CCCCC1 (configuration not stated) 19.4%, O=C1/C(=C\c2ccccc2)CCC/C1=C/c1ccccc1 -6.55%, COc1ccc(OC(=O)N2C/C(=C/c3ccccc3)C(=O)/C(=C\c3ccccc3)C2)cc1 -4.51%, CCOC(=O)C1(C)C=C(Nc2ccc(NC(C)=O)cc2)C(=O)N1c1ccc(NC(C)=O)cc1 (configuration not stated) 4.87%, CCOC(=O)C1(C)C=C(Nc2ccc(C)cc2)C(=O)N1c1ccc(C)cc1 (configuration not stated) 1.9%, CC(C)N1C(=O)c2ccccc2C1C(=O)NCCc1ccccc1 (configuration not stated) 3.65%, COCC(=O)N(Cc1cc2cccc(C)c2[nH]c1=O)c1ccccc1 2.29%, CCOc1ccc(OCCC(=O)OCC(=O)c2c(N)n(CC(C)C)c(=O)n(C)c2=O)cc1 15%, Cc1cc(C)c2c(c1)NC(c1cc3c(cc1Br)OCO3)C1CC=CC21 (configuration not stated) -0.13%, O=C(O)C1Nc2c(Cl)cc(Cl)c(Cl)c2C2C=CCC12 (configuration not stated) 17.2%, CC1Cc2cc(S(=O)(=O)N3CCC(C(=O)N(C)Cc4ccccc4)CC3)ccc2N1C(=O)C1CC1 (configuration not stated) 8.31%, Fc1ccc(-n2cc(CNCCc3ccncc3)c(-c3ccccc3Cl)n2)cc1 1.7%, CCOc1ccc(OCC(=O)Nc2cc(Cl)ccc2-n2cncn2)cc1 20.4%, CCN(C(=O)COC(=O)CCCc1c[nH]c2ccccc12)c1c(N)n(Cc2ccccc2)c(=O)[nH]c1=O -4.19%, O=c1oc2ccc(Cl)cc2nc1/C=C(\O)c1ccco1 25%, O=c1oc2ccc(Cl)cc2nc1/C=C(\O)c1cccs1 19.2%, Cc1ccc2oc(=O)c(/C=C(\O)c3cccs3)nc2c1 15.8%, Cc1ccc2oc(=O)c(/C=C(\O)c3ccco3)nc2c1 18.2%, CN(CCO)c1cc(NCCCN2CCC(Cc3ccccc3)CC2)c2nonc2c1[N+](=O)[O-] 4.68%, Cc1ccc(C(=O)Nc2ccncc2)cc1[N+](=O)[O-] 10.1%, Cc1ccc(NC(=O)c2ccc(-n3cccn3)c([N+](=O)[O-])c2)cc1 6.01%, O=C(Nc1ccncc1)c1ccc(Cl)c(Cl)c1 4.24%, O=C(Nc1ccc(NC(=O)c2ccc(Cl)cc2Cl)cc1)c1ccc2c(c1)OCO2 5.16%
